# Sampled rows, rich in hits. Any-hit rate of the full collection: about 13%.
# ALDH1A1 inh: qHTS Assay for Inhibitors of Aldehyde Dehydrogenase 1 (ALDH1A1) | Aldehyde dehydrogenase 1A1 (Homo sapiens), P00352 | 7.3% of 220,000 active | Potency, µM (doses to about 75.3 µM), actives largely listed as inhibitors | AID 1030, 2008 | Purified ALDH1A1, NADH fluorescence, propionaldehyde substrate; active = well fitted inhibition curve with a large enough effect, not every such curve was filed as active; inconclusive = small, poorly fitted or top-dose-only effect, or another doubt; inactive = no such curve, though single readings can be large or run the other way
# Target sequence (P00352 whole entry, looked up): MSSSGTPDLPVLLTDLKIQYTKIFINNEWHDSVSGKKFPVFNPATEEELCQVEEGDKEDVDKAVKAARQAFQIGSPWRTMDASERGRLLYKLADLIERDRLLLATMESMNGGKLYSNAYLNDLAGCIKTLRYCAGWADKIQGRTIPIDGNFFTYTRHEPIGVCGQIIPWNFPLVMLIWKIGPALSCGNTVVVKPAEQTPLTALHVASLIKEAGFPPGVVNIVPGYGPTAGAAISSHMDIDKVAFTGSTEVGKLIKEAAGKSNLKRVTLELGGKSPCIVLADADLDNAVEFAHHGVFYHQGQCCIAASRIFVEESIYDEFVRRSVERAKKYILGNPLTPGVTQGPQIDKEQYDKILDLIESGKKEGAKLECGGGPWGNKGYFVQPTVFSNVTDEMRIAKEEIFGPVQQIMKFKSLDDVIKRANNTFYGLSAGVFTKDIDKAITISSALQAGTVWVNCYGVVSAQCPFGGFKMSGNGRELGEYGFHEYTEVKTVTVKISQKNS
# G9a inh: qHTS Assay for Inhibitors of Histone Lysine Methyltransferase G9a. AID 504332, 2011. 8.8% of 350,000 active. Potency, µM (top dose mostly 102 µM), most hits filed as inhibitors. G9a H3K9 monomethylation, AlphaScreen, 2 h; note: nearly all actives have a fitted effect of over 75% in size
#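 Signal arises when biotinylated H3K9 peptide, once monomethylated, bridges streptavidin donor and antibody-captured acceptor beads. Enzyme at 20 nM was preincubated 15 min with test compounds; peptide 500 nM and SAM 20 uM then reacted for 2 h.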
# LMNA splice mod: qHTS Assay for Modulators of Lamin A Splicing. 0.01% of 200,000 active. Potency, µM (highest dose often 46.1 µM), most hits filed as inhibitors. HeLa LMNA splicing GFP/RFP minigene ratio, 48 h; active = well fitted inhibition curve with a large enough effect in the signal ratio, with a control signal flat, not every such curve was filed as active; inconclusive = small, poorly fitted or top-dose-only effect, or effect the other way, or a change in a side signal; the % refers to the signal ratio
#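 S3 HeLa cells stably expressing lamin A-EGFP splicing minigene plus DsRed2, 600 cells/well, 48 h compound exposure at 37C. Laser-scanning cytometry; analysed as GFP (500-530 nm)/RFP (575-640 nm) total intensity ratio; 0.5% DMSO vehicle.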
# JMJD2E inh: qHTS Assay for Inhibitors of Human Jumonji Domain Containing 2E (JMJD2E). Potency, µM (titrated, usually from 57.1 µM), hits mostly inhibitors. AID 2147, 2009. Lysine-specific demethylase 4E (Homo sapiens), B2RXH2. 1.6% of 230,000 active. JMJD2E catalytic domain, FDH-coupled NADH fluorescence (FDH is formaldehyde dehydrogenase); note: nearly all actives have a fitted effect of over 50% in size
# Sfp PPTase inh: qHTS Assay for Inhibitors of Bacillus subtilis Sfp phosphopantetheinyl transferase (PPTase); 4'-phosphopantetheinyl transferase ffp (Bacillus subtilis), Q9F4F7; Biochemical Sfp PPTase activity, qHTS; Potency, µM, hits mostly inhibitors; 3.5% of 310,000 active;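 note: the enzyme is Sfp with the accession as filed and its product quenches rhodamine fluorescence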
#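 Sfp 15 nM + cpd, 15 min RT; start w/ rhodamine-CoA 5 uM, BHQ-2-YbbR 12.5 uM (final); 50 mM Hepes pH 7.6, 10 mM MgCl2, 0.01% NP-40, 0.01% BSA; read 525/598 nm at 0 and 30 min.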
# miR-21 act: qHTS Assay for Modulators of miRNAs and/orActivators of miR-21. Potency, µM (doses to about 38.3 µM), most hits filed as activators. 340,000 tested, under 10 active. HeLa miR-21 FLuc reporter, luciferase, 48 h;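 note: miR-21 action dims this reporter so a rising signal means less miR-21 action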
#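 Compounds were titrated across several concentrations (up to approximately 40 uM) and incubated 48 hours with HeLa miR-21-FLuc reporter cells (miR-21 target sequence downstream of FLuc, endogenous miR-21). Readout was firefly luciferase luminescence after lytic detection reagent.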
# Numbers stand for hits; . = inactive; ? = inconclusive; / = not tested or not shown; [ ] = dose if it differs, or a comment. Unless noted, calls come from the whole dose curve; as a rule, active = well fitted curve in the direction sought with a large enough effect; inconclusive = small, poorly fitted or top-dose-only effect, or another doubt; inactive = no such curve, though single readings can be large; an effect the other way counts as inactive or inconclusive.
SMILES,ALDH1A1 inh,G9a inh,LMNA splice mod,JMJD2E inh,Sfp PPTase inh,miR-21 act
COc1ccc(C2=Nn3c(nnc3-c3ccco3)SC2)cc1,?,.,.,.,.,.
Cc1ccc(C(=O)C(C(=O)/C=C/c2ccccc2)=C2SCCCS2)cc1,?,7.1µM,?,.,.,?
CCOc1ccc(OCCC(=O)N(CC(=O)Nc2ccccc2C(F)(F)F)Cc2ccco2)cc1,/,45µM,/,/,/,/
CCN1/C(=C/C=C/c2sc3ccccc3[n+]2CC)Sc2ccccc21,/,?,/,/,79µM,/
CC(C)(Oc1ccc(Cl)cc1)C(=O)NC1CC1,/,.,/,/,/,/
CC(=O)Nc1nc2n(n1)C(c1ccc(F)cc1)C=C(c1ccccc1)N2 (configuration not stated),?,8.9µM,.,?,35µM,.
O=C(CSc1nccn1-c1ccc(Cl)cc1)Nc1ccc(Cl)c(Cl)c1,/,.,.,/,/,.
O=C(NCc1ccc2c(c1)OCO2)c1ccc2c(c1)N(Cc1cccc(Cl)c1)C(=O)c1ccccc1S2=O (configuration not stated),/,.,.,/,/,.
O=C(CCc1ccccc1)NCc1nc2cccnc2n1Cc1ccc(F)cc1,/,.,.,/,/,.
CC1(C)CC(=O)C(C(c2cccc(O)c2O)C2C(=O)CC(C)(C)CC2=O)C(=O)C1,.[13.5 µM],/,/,/,/,/
Cc1cccc(OCCn2c(=S)[nH]c3ccccc32)c1,1.26µM,1.58µM,.,.,6.31µM,.
Cc1ccc(C(=O)Nc2ccc(C(=O)OCc3cc(=O)n4c5c(sc4n3)CCCC5)cc2)cc1,/,.[12.7 µM],.,/,/,.
Cc1ccc(C2C3=C(CC(C)(C)CC3=O)Nc3onc(C)c32)cc1 (configuration not stated),?,.,.,?,.,.
CN(C)S(=O)(=O)c1ccc(Cl)c(NC(=O)COC(=O)c2ccc3c(c2)NC(=O)CS3)c1,3.5µM,?,/,.,25µM,.
CC(C)=CC(=O)Nc1ccc(Cl)cc1,.,.,/,.,.,.
C#CC[N+]1(CC#Cc2ccccc2)CCCC1,.,.[0.501 µM],.[0.0737 µM],.,.,.
CCOC(=O)N1CCN(C(=O)CSc2nnc(C3COc4ccccc4O3)o2)CC1 (configuration not stated),32µM,?,.,.,.,.
Clc1cccc(CN2CCSCC2)c1,/,.[0.501 µM],/,/,.,.
CCOc1ccc(CCNC(=O)c2cc(Nc3ccc(C)cc3C)nc3ccccc23)cc1OCC,/,.,/,/,/,.
COCCn1c(C)cc(C2=NNC(=Nc3ccccc3)SC2)c1C,?,?,.,.,22µM,.
Cc1ccc2oc(=O)c(/C=C(\O)C(C)(C)C)nc2c1,.,?,.[9.22 µM],.,56µM,.
Cc1cccnc1NC(=S)Nc1ccc(Br)cc1Cl,?,?,/,?,20µM,.
CC(C)Sc1nc2c(c(=O)[nH]c(=O)n2C)n1Cc1ccc(Cl)cc1,35µM,?,.,.,.,.
CC1CC(C)CN(CCCNS(=O)(=O)c2ccc3c(c2)CCN3C(=O)C2CC2)C1 (configuration not stated),/,.,/,/,.,.
COc1cccc(Cn2c(=O)n(Cc3ccco3)c(=O)c3oc4ccccc4c32)c1,/,.,/,/,/,.
SMILES,ALDH1A1 inh,G9a inh,LMNA splice mod,JMJD2E inh,Sfp PPTase inh,miR-21 act
Cc1ccc(C(=O)Nc2sc3c(c2C(=O)O)CCCCC3)o1,19µM,.,?,.,.,?
CN(C(=O)CSc1nc2cc(C(=O)O)ccc2c(=O)n1Cc1ccccc1)C1CCS(=O)(=O)C1 (configuration not stated),.,50µM,.,?,.,.
CN(CCC1CCOCC1)C(=O)c1cc(COc2c(F)cccc2F)on1,/,.,/,/,.,.
CCOc1cc(/C=C2/SC(=S)N(CC3CCCO3)C2=O)ccc1O (configuration not stated),0.447µM,.,.,?,.,.
O=C(COC(=O)/C=C/c1ccco1)NCc1ccccc1,.,?,.,.,.,.
COc1cc(OC)cc(Oc2ccc(S(=O)(=O)N3CCCCC3)cc2[N+](=O)[O-])c1,/,79µM,/,/,.,.
O=C1Nc2ccccc2SC(c2ccccc2)C1O (configuration not stated),.,10µM,.,?,.,.
Fc1ccc(C(c2nnnn2Cc2cccs2)N2CCN(c3ccccc3)CC2)cc1 (configuration not stated),?,.,.,.,.,.
CCOC(=O)c1c(-c2ccc(C)c(C)c2)csc1NC(=O)C1CC=CCC1C(=O)O (configuration not stated),.,.,.,.,.,.
C[C@H]1CS(=O)(=O)CCN1/N=C\c1ccc([N+](=O)[O-])o1,?,.[5.15 µM],?,.,.,/
COc1ccc(C(=O)OCC(=O)Nc2c(C)n(C)n(-c3ccccc3)c2=O)cc1OC,/,.,/,/,/,/
Cc1ccc(-n2cc(CN(C)Cc3ncc[nH]3)c(-c3cccc(C)c3)n2)cc1,.,?,/,.,56µM,.
O=C(NNS(=O)(=O)c1ccc(Cl)cc1)c1cccc(S(=O)(=O)N2CCOCC2)c1,/,?,/,.,.,.
COc1cc(Br)c(CNc2cc(C)ccc2C)cc1OC,/,28µM,/,/,?,.
N#Cc1c(NC(=O)c2ccc([N+](=O)[O-])o2)sc2c1CCC2,/,31.6µM,/,/,.,.
O=C(N/N=C/c1c[nH]c2ccccc12)c1cccc(Cl)c1,/,.,/,/,.,.
Cc1cc(C)cc(NC(=O)Cn2c3ncccc3c(=O)n2-c2ccc(C)c(C)c2)c1,/,.,/,/,/,.
COc1ccc(N2C3=C(CC4=C2CCCC4=O)C(=O)CCC3)cc1,?,?,.,?,.,.
Cc1cc([N+](=O)[O-])ccc1NC(=O)CN1C2CCC1CC(NC(=O)NC13CC4CC(CC(C4)C1)C3)C2 (configuration not stated),?,.,?,.,.,.
C[C@@H]1C=C[C@](Cc2ccccc2)(C(=O)NCCc2c[nH]c3ccccc23)N1C(=O)c1ccccc1,.,50µM,?,.,.,.
COc1cc(/C=N/n2c(-c3ccccc3)n[nH]c2=S)cc(OC)c1O,/,0.708µM,/,.,?,.
COc1ccc(-c2cc(C(=O)Nc3sc4c(c3C#N)CCCC4)no2)cc1OC,/,10µM,/,/,/,.
Cn1c(CNc2ccc(O)cc2)nc2ccccc21,/,?,/,/,79µM,.
Cc1c2cc(O)c(=O)cc-2oc2cc(O)c(O)cc12,?,7.9µM,.,?,40µM,.

# Compound activity from PubChem.
